Where “and” joins values, the source holds several entries; their conditions need not be identical. Identical values can stand only once. Compounds without any hit were thinned out: in the full panel of roughly 83,000, 20% have a hit.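 Assay: single dose, 48 h. Readout: percent growth (0 = no net growth; negative = cell death). Active: <10.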 Unmarked numbers belong to inactive results. Calls of active or inactive are those of the source.

Test in all cases: NCI-60 one-dose screen, 48 h (100 = growth as untreated, 0 = no growth, -100 = all killed)
Holding throughout (settings): 10 µM unless noted

The test system of assay [1] is SK-MEL-2 melanoma.
For assay [2], the system named is EKVX NSCLC.
The subject of assay [3] is SN12C renal.
Assay [4] relates to UO-31 renal.
Assay [5] has as its system TK-10 renal.
Assay [6] relates to ACHN renal.
Assay [7] has as its system CAKI-1 renal.
Assay [8] concerns A498 renal.
The subject of assay [9] is CCRF-CEM leukemia.
Assay [10] relates to MOLT-4 leukemia.

With `Cn1cc(-c2cc3nc(-c4c[nH]c5ccccc45)cc(N)n3n2)c2ccccc21`, the growth was -65.5% (active) in assay [1]; 55.1% in assay [2]; -78.5% (active) in assay [3]; -61.2% (active) in assay [4]; 8.91% (active) in [5]; -73.9% (active) in assay [6]. For the same compound, the growth in assay [7] is 29.7%; in [8] it was 130%; in [9], -38.1% (active); in assay [10] it was -19.4% (active).
Take `O=S(=O)(c1nc(-c2ccc(Br)cc2)oc1-c1ccc(Cl)cc1)N1CCCC(O)C1` (centres undefined): the growth in assay [1] is 65.2%; in assay [2], 50%; in assay [3], -59.5% (active); in assay [4], 37.4%; in assay [5] it was 102%; in assay [6], 53.8%. In addition, the growth was 71.1% in assay [7], 83.3% in assay [8], 48.1% in assay [9] and 6.98% (active) in assay [10].
For the compound `O=C1/C(=C/c2cccc3c2OCO3)Cc2c(F)cc(Br)cc21`, the growth in [1] was 111%; in assay [2] it was 94.4%; in [3], 111%; in assay [4] it was 90%; in assay [5] it was 115%; in [6] it was 108%. For the same compound, the growth in assay [7] was 94.6%; in assay [8] it was 152%; in assay [9] it was 103%; in assay [10] it was 106%.
As for `CSc1ccc(OCc2nc3ccccc3n2-c2cccc(NS(C)(=O)=O)c2)cc1`, the growth is 104% and 107% in [1]; 103% and 81.3% in [2]; 118% and 96.6% in [3]; 59.5% and 78.4% in assay [4]; 118% and 128% in assay [5]; 90.8% and 94.9% in [6]. The growth was 76.7% and 85% in [7]; 137% and 153% in assay [8]; 96.7% and 98.6% in [9]; 96.7% and 97.4% in [10].
Consider `N/C(=N\c1nc2ccccc2s1)NC(=O)Nc1ccccc1F`, for which the growth is 11% in assay [1]; 37% in [2]; 26.4% in assay [3]; 34.3% in assay [4]; 38.4% in [5]; 47.8% in [6]. The growth in assay [7] is 18.6%; in assay [8], 78.4%; in assay [9] it was 5.96% (active); in assay [10] it was 21.1%.
With `COc1ccc(NC(=O)N/N=C/c2c[nH]c3ccccc23)cc1`, the growth in assay [1] is -10.7% (active); in assay [2], 43.1%; in assay [3] it was 34.4%; in [4], 40.3%; in assay [5], 74.4%; in [6], 51.1%. Also, the growth in assay [7] was 44%; in assay [8], 85.5%; in assay [9], 21%; in [10], 20.5%.
For the compound `Cc1ccc(N=Nc2c(N)nn3c(-c4cc5cc(Br)ccc5oc4=O)ccnc23)cc1`, the growth in assay [1] is 108%; in assay [2] it was 72.2%; in [3], 35.6%; in assay [4], 79.8%; in assay [5], 81.9%; in [6] it was 54.4%. In addition, the growth is 80.8% in assay [7], 51.9% in [8], 99.8% in assay [9] and 98.6% in assay [10].
With `FC(F)(F)c1cc2c(Cl)ncnc2n1CCN1CCOCC1`, the growth was 47.7% in assay [1]; 92.8% in [2]; 75.6% in [3]; -92.7% (active) in assay [4]; 102% in [5]; -45.4% (active) in assay [6]. For the same compound, the growth is 75% in assay [7], 116% in assay [8], 36.6% in [9] and 20.2% in assay [10].
As for `O=C(Cc1c(-c2ccccc2[N+](=O)[O-])n(-c2ncnc3c2c(-c2ccccc2)c(-c2ccccc2)n3Cc2ccccc2)[nH]c1=O)c1ccc(Cl)c(Cl)c1`, the growth in assay [1] is -22.4% (active); in assay [2], 14.6%; in assay [3], 12.6%; in assay [4] it was 41.7%; in assay [5], 38.5%; in assay [6], 25.4%. Moreover, the growth in [7] is 9.03% (active); in assay [8], 56.1%; in [9], 13.2%; in assay [10] it was 24.1%.
With `COc1ccc2[nH]c(=O)c(CSc3ccccc3Nc3nccc(-c4ccc(C(F)(F)F)cc4)n3)cc2c1`, the growth in assay [1] is 41.9%; in assay [2], 54.3%; in assay [3], -30.8% (active); in assay [4], 26.9%; in assay [5], 97.1%; in assay [6] it was -29.4% (active). Moreover, the growth in assay [7] was -6.85% (active); in [8], 39.9%; in assay [9], 7.12% (active); in [10], -8.19% (active).
With `O=C1Nc2cc(-c3ccc(NS(=O)(=O)c4ccc(C(F)(F)F)cc4)cc3)ccc2/C1=C/c1ccc[nH]1`, the growth in assay [1] is 22.5%; in assay [2], 19.5%; in assay [3], 4.64% (active); in [4] it was 31.1%; in [5], 32.5%; in [6] it was 31.1%. Besides, the growth in assay [7] was 32.9%; in assay [8], 28.9%; in assay [9] it was 18.5%; in assay [10] it was 6.52% (active).
In the case of `NS(=O)(=O)c1ccc(N2N=C(c3ccc(NC(=O)Nc4ccccc4)cc3)CC2c2ccc(Br)cc2)cc1` (centres undefined), the growth in [1] is -75.8% (active); in [2], -95.8% (active); in [3], -97.7% (active); in assay [4], -97.2% (active); in [5] it was -61.3% (active); in [6], -100% (active). Also, the growth in assay [7] is -85.4% (active); in [8], -79.4% (active); in assay [9], 0.369% (active); in assay [10], 9.26% (active).
For the compound `O=C(c1ccc(O)cc1)C1[C@H](c2ccc(Cl)cc2)[C@@H](c2ccccc2)NC12C(=O)Nc1ccc(Br)cc12` (some centres undefined), the growth in [1] was -76.1% (active); in [2], -5.33% (active); in assay [3], -92.6% (active); in assay [4], -25.7% (active); in assay [5], 1.72% (active); in assay [6], 0.788% (active). The growth in assay [7] is 3.93% (active); in assay [8], -15.5% (active); in assay [9], -11.1% (active); in [10] it was -34.2% (active).
For the compound `Cc1ccc2c(c1)nc(-c1ccccc1)n2CC(=O)N=Nc1c(O)[nH]c2ccc(Cl)cc12`, the growth was -75.4% (active) in assay [1]; -31.9% (active) in assay [2]; -77.9% (active) in assay [3]; -89.6% (active) in assay [4]; -15.1% (active) in assay [5]; -89.5% (active) in assay [6]. Moreover, the growth was -42.6% (active) in assay [7], -71.1% (active) in assay [8], 4.22% (active) in assay [9] and -20.3% (active) in assay [10].
Consider `CC[C@]12C=CCN3CC[C@]4(C(=C(C(=O)OC)C1)Nc1cc(OC)c([C@@H]5[C@H]6O[C@H]6[C@@]6(CC)CC(C(=O)OC)=C7Nc8cc(O)ccc8[C@@]78CCN5[C@@H]68)cc14)[C@@H]32`, for which the growth in assay [1] was -67.3% (active); in assay [2] it was 6.25% (active); in [3], -30.1% (active); in assay [4] it was -4.18% (active); in [5], 25.6%; in [6], 1.9% (active). Further, the growth in assay [7] was 11.7%; in assay [8], 59%; in assay [9] it was -5.67% (active); in [10] it was -11.5% (active).
As for `CCOC(=O)/C(F)=C/C1CC1C(c1ccccc1)c1ccccc1` (centres undefined), the growth in [1] was 86.3%; in [2], 86.5%; in [3], 98.8%; in assay [4], 70.2%; in assay [5], 101%; in assay [6], 98.9%. The growth is 65.6% in assay [7], 87.9% in assay [8], 85.4% in [9] and 76.8% in assay [10].
Regarding `Cc1ccc(C(=O)Nc2cccc(C(=O)NC(=S)Nc3ccc(S(N)(=O)=O)cc3)c2)cc1`, the growth in assay [1] was 82.7%; in assay [2], 88.2%; in assay [3] it was 76.8%; in assay [4], 69.4%; in assay [5], 104%; in assay [6], 69.3%. For the same compound, the growth in assay [7] was 49.5%; in assay [8] it was 109%; in assay [9], 84.5%.
For the compound `CN(C)CCCNC(=S)Nc1ccc(/C=C/c2ccc(Cl)cc2)cc1`, the growth in [1] was -85.4% (active); in [2], -35.1% (active); in assay [3] it was -100% (active); in assay [4], -95.8% (active); in assay [5], -87.9% (active); in [6] it was -97.6% (active). Besides, the growth in [7] was -77.3% (active); in assay [8], -47.7% (active); in assay [9] it was -16.9% (active); in [10], 0.54% (active).
With `CN(C)CCCc1ccc(Nc2cnn(C)c(=O)c2Cl)cc1`, the growth was 112% in assay [1]; 98.1% in assay [2]; 100% in [3]; 88.1% in assay [4]; 109% in assay [5]; 113% in assay [6]. For the same compound, the growth in [7] is 83.5%; in [8], 94.7%; in [9], 102%; in [10], 115%.
In the case of `O=C(NN1C(=O)/C(=C/C=C/c2ccc([N+](=O)[O-])o2)SC1=S)c1ccc(O)cc1`, the growth in assay [1] is -89.4% (active); in assay [2], -98.1% (active); in [3] it was -97.5% (active); in assay [4], -92.7% (active); in [5] it was -99.3% (active); in assay [6], -100% (active). The growth in assay [7] was -100% (active); in assay [8], 14.6%; in [9], -24% (active); in [10], -40.7% (active).
For `COC(=O)c1cc(C(C)=O)n2c3ccccc3c3ccccc3c12`, the growth was 99.2% in assay [1]; 69.5% in [2]; 75.6% in [3]; 38% in assay [4]; 74.3% in [5]; 36.4% in assay [6]. Moreover, the growth in assay [7] is 44.5%; in assay [8], 121%; in [9], 85.2%; in assay [10], 73.3%.
In the case of `Fc1ccc(N2CC(Cn3c(C(F)(F)F)cc4c(Cl)ncnc43)C2)c(F)c1`, the growth is -78.1% (active) in [1]; 72.4% in assay [2]; -29.1% (active) in assay [3]; -92% (active) in assay [4]; 104% in assay [5]; 41.8% in [6]. Also, the growth is 71.7% in assay [7], 130% in assay [8], -38.5% (active) in assay [9] and -61.3% (active) in assay [10].
As for `COc1ccc(-c2nc3ccc(-c4nnc(SCc5ccccc5)o4)cc3[nH]2)cc1OC`, the growth in assay [1] is 66.4%; in assay [2], 58.1%; in assay [3], -2.42% (active); in [4], -8.65% (active); in assay [5] it was 23%; in [6], -45.4% (active). The growth in assay [7] is 16.2%; in [8], 117%; in [9], 76.4%; in [10], 78.8%.
Turning to `C[C@@H]1[C@H]2C[C@@H](C[C@H]1NCc1nc3ccccc3n1C1CCCCCC1)C2(C)C`, the growth in [1] was 70.6%; in [2], 68.3%; in [3], 39.8%; in assay [4], 44.4%; in assay [5], 90.8%; in [6] it was 59.5%. Moreover, the growth in [7] was 55.5%; in [8], 88.9%; in assay [9], 58%; in assay [10] it was 33.6%.
As to `CS(=O)(=O)Nc1cc(-c2ccc3ncnc(N4CCc5cc(F)c(Cl)cc54)c3c2)cnc1Cl`, the growth was -31.6% (active) in assay [1]; -23% (active) in assay [2]; 19.3% in [3]; 5.68% (active) in assay [4]; -1.98% (active) in assay [5]; 9.43% (active) in assay [6]. In addition, the growth in assay [7] is -8.1% (active); in assay [8], -36.5% (active); in [9], 16.7%; in [10], -47.4% (active).

For the origin of these results see PubChem BioAssay (NCI).
